Assay results from ChEMBL document CHEMBL3988442, “University of Dundee, Small-Polar-MMV Screening Library” (2021).
For some assays here: Potency and affinity values are given separately.

Key:
Parameters in all cases: scale not given: direction of the effect not stated beside the values
[1] = target: Protein translocase subunit SecA (Escherichia coli (strain K12)) (UniProt P10408); experiment: Assay to Identify E. coli SecA ATPase Inhibitors; type: functional; details: 30 µM
[2] = target: T1, Ubiquitin-activating enzyme e1, putative (Leishmania donovani (strain BPK282A1)) (UniProt E9BSI1); experiment: Leishmania donovani Ubiquitin Activating Enzyme (LdE1); type: functional; details: 30 µM
T1 sequence (whole entry): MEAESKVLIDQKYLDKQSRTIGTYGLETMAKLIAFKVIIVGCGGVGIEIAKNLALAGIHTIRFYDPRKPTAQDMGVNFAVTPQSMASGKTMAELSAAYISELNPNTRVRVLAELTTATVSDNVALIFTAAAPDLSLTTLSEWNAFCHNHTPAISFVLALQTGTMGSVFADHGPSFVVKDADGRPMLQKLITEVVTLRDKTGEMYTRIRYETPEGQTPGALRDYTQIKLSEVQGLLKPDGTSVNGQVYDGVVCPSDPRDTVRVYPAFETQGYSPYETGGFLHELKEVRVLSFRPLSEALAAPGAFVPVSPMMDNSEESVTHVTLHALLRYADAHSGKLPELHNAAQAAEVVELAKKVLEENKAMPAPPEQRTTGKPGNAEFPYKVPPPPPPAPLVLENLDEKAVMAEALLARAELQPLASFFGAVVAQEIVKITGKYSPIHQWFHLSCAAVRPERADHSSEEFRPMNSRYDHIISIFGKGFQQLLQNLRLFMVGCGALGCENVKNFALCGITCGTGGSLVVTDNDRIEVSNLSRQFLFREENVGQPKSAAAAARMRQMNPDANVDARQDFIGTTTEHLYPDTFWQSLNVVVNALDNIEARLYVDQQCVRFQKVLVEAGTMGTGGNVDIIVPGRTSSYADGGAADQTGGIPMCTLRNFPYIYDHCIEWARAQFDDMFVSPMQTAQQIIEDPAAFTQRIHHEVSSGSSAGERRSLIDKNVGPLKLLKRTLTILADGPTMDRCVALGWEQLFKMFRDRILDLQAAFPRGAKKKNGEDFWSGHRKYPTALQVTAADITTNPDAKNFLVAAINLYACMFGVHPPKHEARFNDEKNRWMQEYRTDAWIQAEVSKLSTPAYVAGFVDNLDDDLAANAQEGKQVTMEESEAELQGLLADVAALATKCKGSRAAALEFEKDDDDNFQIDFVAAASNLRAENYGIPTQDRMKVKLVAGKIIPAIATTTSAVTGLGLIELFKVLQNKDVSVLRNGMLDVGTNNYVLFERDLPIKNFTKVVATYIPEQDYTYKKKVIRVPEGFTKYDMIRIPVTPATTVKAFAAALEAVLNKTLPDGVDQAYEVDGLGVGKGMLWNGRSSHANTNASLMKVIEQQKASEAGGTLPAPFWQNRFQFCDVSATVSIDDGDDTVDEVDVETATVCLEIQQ

[3] = target: T2, Aspartate--tRNA(Asp/Asn) ligase (Mycobacterium tuberculosis (strain ATCC 25618 / H37Rv)) (UniProt P9WFW3); experiment: Assay for Asp RNA synthetase-1 from Mycobacterium tuberculosis; type: functional; details: 30 µM; note: in the data most compounds retested in dose-response had high values
T2 sequence (whole entry): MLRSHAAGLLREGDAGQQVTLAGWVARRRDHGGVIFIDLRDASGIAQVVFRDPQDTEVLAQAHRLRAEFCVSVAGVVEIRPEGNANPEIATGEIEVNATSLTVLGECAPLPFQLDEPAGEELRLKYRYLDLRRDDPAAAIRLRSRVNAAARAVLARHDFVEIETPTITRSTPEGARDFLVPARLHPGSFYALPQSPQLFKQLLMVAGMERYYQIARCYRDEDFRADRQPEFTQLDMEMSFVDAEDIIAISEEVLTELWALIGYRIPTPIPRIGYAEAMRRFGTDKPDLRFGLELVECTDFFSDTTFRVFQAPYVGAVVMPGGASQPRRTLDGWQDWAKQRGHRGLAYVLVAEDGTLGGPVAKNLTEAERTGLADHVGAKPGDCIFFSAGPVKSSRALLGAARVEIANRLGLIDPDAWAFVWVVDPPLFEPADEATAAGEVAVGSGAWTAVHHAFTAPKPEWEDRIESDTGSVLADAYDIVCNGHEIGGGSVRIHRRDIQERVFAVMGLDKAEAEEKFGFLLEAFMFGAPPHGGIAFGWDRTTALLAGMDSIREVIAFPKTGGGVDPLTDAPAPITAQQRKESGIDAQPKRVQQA

[4] = target: AMP-activated protein kinase, AMPK (Homo sapiens) (UniProt P54646+O43741+P54619+Q9UGJ0+Q9Y478+Q13131+Q9UGI9); experiment: AMP-dependent Kinase enzyme assay. An in vitro enzyme assay that detects ADP turnover that is directly proportional to AMPK activity. This uses naive AMPK that is activated during the assay with MK-8722; type: functional; details: 30 µM
[5] = target: Sialic acid-binding Ig-like lectin 9 (Homo sapiens) (UniProt Q9Y336); experiment: Hs-Siglec9 ALPHAscreen SOP 20170721; details: 10 µM
Trypanosoma cruzi = experiment: Trypanosoma cruzi phosphomannomutase and mannose-1-phosphate guanylyltransferase assay; type: functional; details: 10 µM
[6] = target: T3, Arginase-2, mitochondrial (Homo sapiens) (UniProt P78540); experiment: in vitro enzyme assay to detect the production of urea directly proportional to the activity of Arginase II; type: functional; details: 33.3 µM; note: in the data most compounds retested in dose-response had high values
T3 sequence (whole entry): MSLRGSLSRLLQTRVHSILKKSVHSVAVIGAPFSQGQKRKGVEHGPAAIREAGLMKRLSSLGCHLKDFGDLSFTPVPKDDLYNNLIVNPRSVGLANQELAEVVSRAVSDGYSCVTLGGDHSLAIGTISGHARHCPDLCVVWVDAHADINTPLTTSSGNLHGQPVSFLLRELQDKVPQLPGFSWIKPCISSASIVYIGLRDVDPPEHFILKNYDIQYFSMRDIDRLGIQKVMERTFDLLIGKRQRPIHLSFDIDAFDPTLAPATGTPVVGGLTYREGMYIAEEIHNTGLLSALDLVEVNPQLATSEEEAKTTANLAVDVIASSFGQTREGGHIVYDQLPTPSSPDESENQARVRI

[7] = target: T4, Proteasome subunit beta (Trypanosoma cruzi) (UniProt O96673); experiment: Trypanosoma cruzi proteasome chymotrypsin-like activity (TcProtChymo) assay.; note: in the data most compounds retested in dose-response had high values; type: functional; details: 9.37 µM
T4 sequence (whole entry): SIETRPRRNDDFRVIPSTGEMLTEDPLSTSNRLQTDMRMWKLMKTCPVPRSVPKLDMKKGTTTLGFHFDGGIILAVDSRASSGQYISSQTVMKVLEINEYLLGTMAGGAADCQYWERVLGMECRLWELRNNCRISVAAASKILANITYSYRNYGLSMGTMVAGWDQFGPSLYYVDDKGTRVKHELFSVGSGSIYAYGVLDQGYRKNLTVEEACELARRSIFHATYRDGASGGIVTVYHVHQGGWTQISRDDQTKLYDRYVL

Homo sapiens = organism: Homo sapiens; experiment: To identify inhibition of the IFN signalling (Jak-Stat) pathway via expression of an eGFP reporter gene under the control of an IFN-stimulated response element (ISRE) containing MxA promoter.; type: functional; details: 30 µM
[8] = target: Shiga toxin 2 (Escherichia coli O157:H7) (UniProt P09385+P09386); experiment: E. coli 0.157:H7 Shiga Toxin SOP - stx2 screening assay; type: functional; details: 30 µM
[9] = target: T5, Tyrosyl-tRNA synthetase, putative (Trypanosoma cruzi (strain CL Brener)) (UniProt Q4DSP6); experiment: Trypanosoma cruzi tyrosyl tRNA synthetase (TcYRS) _High Tyrosine SOP; type: functional; details: 30 µM; note: in the data most compounds retested in dose-response had high values
T5 sequence (whole entry): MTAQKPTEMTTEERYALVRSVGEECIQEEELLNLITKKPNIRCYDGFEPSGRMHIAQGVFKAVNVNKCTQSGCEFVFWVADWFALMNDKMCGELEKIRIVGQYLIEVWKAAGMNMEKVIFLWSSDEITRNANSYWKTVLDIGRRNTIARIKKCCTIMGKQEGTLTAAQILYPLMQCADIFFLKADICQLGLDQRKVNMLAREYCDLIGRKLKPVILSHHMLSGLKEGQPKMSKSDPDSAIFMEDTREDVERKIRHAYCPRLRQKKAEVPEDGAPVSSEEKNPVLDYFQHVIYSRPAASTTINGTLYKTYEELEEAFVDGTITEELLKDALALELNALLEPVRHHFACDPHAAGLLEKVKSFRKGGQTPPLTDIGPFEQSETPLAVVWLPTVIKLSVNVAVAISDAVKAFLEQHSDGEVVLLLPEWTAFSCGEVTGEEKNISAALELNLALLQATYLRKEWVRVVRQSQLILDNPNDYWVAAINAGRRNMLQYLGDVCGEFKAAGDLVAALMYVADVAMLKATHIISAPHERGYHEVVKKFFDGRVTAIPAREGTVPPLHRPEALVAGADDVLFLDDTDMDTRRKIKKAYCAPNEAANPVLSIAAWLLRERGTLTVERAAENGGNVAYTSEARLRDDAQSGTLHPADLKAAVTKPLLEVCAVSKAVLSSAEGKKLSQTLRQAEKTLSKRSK

[10] = target: T5, Tyrosyl-tRNA synthetase, putative (Trypanosoma cruzi (strain CL Brener)); experiment: Trypanosoma cruzi tyrosyl tRNA synthetase (TcYRS) SOP; type: functional; details: 30 µM
[11] = target: Chromo domain-containing protein 1 (Saccharomyces cerevisiae (strain ATCC 204508 / S288c) (Baker's yeast)) (UniProt P32657); experiment: ScCHD-1 Enzyme Inhibition Assay; type: functional; details: 30 µM; note: in the data most compounds retested in dose-response had high values
Sequence of Chromo domain-containing protein 1 (Saccharomyces cerevisiae (strain ATCC 204508 / S288c) (Baker's yeast)) (P32657 whole entry, the tested form may be a part): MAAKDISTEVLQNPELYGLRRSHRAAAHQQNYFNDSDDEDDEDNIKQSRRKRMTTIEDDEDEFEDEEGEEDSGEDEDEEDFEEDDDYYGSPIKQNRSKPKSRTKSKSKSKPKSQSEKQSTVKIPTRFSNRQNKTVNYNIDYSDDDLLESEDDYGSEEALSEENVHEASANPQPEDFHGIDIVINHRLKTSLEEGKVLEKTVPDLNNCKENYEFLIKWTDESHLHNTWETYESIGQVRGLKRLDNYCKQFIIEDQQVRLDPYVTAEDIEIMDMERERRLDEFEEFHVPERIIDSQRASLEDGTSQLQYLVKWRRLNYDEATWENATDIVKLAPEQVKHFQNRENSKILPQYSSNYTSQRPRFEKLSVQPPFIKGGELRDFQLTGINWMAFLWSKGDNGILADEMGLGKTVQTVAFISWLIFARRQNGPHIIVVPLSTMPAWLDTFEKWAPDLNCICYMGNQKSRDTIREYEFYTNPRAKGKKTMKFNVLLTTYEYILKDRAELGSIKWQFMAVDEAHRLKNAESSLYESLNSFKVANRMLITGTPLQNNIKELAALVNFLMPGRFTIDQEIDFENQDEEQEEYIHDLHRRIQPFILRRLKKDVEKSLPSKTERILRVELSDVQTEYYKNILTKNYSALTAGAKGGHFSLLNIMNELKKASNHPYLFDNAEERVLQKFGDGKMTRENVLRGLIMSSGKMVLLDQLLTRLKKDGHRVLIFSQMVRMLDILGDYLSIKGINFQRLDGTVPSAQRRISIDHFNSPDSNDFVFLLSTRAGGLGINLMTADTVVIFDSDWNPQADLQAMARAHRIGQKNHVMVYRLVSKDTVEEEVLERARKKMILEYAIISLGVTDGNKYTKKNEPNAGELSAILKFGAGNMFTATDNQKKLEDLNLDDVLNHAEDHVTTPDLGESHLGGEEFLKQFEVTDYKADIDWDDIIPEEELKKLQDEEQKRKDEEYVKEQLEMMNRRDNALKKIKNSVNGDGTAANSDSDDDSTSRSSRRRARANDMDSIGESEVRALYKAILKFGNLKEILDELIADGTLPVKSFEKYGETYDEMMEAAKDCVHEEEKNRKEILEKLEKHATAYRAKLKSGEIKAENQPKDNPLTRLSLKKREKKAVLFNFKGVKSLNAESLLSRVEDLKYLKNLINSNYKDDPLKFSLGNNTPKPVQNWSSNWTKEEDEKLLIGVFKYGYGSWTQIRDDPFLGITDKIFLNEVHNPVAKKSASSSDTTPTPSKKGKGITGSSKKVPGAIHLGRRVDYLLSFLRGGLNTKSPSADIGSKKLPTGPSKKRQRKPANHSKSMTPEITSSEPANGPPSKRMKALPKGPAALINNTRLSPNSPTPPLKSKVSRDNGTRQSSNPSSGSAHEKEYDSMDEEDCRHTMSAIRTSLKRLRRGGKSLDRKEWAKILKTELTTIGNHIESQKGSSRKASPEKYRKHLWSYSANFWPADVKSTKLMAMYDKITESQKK

Sequence of Protein translocase subunit SecA (Escherichia coli (strain K12)) (P10408 whole entry): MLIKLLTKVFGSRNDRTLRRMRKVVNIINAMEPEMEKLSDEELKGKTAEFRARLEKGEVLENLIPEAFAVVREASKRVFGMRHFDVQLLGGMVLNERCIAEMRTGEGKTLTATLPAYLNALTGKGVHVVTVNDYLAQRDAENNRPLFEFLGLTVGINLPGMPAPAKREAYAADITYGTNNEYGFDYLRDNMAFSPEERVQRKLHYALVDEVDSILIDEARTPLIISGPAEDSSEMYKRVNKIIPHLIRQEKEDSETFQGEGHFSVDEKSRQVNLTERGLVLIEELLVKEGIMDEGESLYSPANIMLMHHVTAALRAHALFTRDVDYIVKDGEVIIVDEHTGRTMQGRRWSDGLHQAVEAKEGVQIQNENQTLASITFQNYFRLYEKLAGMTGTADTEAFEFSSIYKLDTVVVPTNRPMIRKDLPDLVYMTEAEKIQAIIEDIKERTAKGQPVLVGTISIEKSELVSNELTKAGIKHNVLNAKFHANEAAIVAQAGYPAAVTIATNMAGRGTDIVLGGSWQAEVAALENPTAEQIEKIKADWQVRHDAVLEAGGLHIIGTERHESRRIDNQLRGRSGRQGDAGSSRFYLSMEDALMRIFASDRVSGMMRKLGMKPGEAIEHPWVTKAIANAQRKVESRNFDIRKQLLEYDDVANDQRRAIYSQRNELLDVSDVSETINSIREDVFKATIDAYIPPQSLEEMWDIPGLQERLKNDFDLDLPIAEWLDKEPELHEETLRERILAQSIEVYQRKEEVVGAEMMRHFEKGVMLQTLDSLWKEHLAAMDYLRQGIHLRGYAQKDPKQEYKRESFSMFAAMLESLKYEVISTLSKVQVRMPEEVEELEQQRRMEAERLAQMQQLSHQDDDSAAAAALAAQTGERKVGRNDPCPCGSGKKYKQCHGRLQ
Sequence of Sialic acid-binding Ig-like lectin 9 (Homo sapiens) (Q9Y336 whole entry): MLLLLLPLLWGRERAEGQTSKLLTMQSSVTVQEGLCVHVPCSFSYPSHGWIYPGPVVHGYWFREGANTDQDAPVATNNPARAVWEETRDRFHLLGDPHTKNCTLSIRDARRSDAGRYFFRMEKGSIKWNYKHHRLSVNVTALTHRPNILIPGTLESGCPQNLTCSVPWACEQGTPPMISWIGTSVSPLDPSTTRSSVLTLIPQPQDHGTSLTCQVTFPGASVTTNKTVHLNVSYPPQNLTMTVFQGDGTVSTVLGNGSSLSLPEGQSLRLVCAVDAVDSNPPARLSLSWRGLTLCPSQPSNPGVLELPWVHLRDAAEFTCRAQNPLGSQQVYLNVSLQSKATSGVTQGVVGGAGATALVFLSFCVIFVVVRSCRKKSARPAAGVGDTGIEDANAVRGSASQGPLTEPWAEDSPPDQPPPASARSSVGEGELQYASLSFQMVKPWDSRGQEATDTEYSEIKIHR

Compound | Percent Effect [1] [%] | Percent Effect [2] [%] | Percent Effect [3] [%] | Percent Effect [4] [%] | Percent Effect [5] [%] | Percent Effect (Trypanosoma cruzi) [%] | Percent Effect [6] [%] | Percent Effect [7] [%] | Percent Effect (Homo sapiens) [%] | Percent Effect [8] [%] | Percent Effect [9] [%] | Percent Effect [10] [%] | Percent Effect [11] [%]
O=C(COc1cccc(F)c1)N1C[C@@H](O)[C@H](N2CCCC2)C1 | 0.584 | 4.05 | -0.878 | 10.1 | 2.64 | 4.94 | 0.696 | 7.33 | -0.848 | -11.4 | 0 | -3.9 | -18.1
Fc1cnc(N2CCO[C@H]3CN(CC4CCCC4)C[C@H]32)nc1 | -2.09 | 21.3 | -4.57 | -6.38 | -0.399 | 3.48 | -60 | 3.93 | -7.5 | -12.1 | 3.12 | 2.5 | -13.4
